# Shown are actives, neighbours in structure and some others; about 22% of the full set was active somewhere.
# Shiga inhibitor: blocks Shiga toxin action in Vero cells | Vero cells, Shiga toxin protein synthesis inhibition reporter | inhibition, % at 38.7 µM | 290,000 compounds, 9.2% hits | AID 2315; in the data active = inhibition mostly above about 28%, no sharp cut-off; inactive = mostly below about 43%; also: 0% is about no effect
# Cycloheximide cs: counter-screen hit for Shiga toxin inhibitors, cycloheximide | 300,000 compounds, 12% hits | max response, % | AID 2314 | cell reporter, cycloheximide protein synthesis inhibition counterscreen; in the data active = max response mostly above about 13%, no sharp cut-off; inactive = mostly below about 14%; also: read at 38.3 µM for the half of the compounds with a filed dose; 0% is about no effect
# Pf growth 48h: inhibits P. falciparum growth in the first generation, 48 h. P. falciparum luciferase growth in erythrocytes, 48 h. Potency, µM (doses to about 28.7 µM), for inactives: at the highest dose activity change, negative = inhibition, actives largely listed as inhibitors. 310,000 compounds, 5.9% hits; also: potency is read from the fitted curve at half-maximal effect; % is scaled to controls: 0 for no effect and ±100 for the full control effect
#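 Parasite viability was followed by luminescence of a genomically integrated firefly luciferase. Cultures held 0.1% parasitemia at 2% hematocrit (final), incubated under 5% CO2 at 37 C.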
# LmPK inh: LmPK (Leishmania mexicana) enzyme inhibition; Q27686; Potency, µM (series often up to 57.5 µM), for inactives: top-dose activity change, negative = inhibition, actives largely listed as inhibitors; AID 1721; 290,000 compounds, 0.37% hits; purified LmPK, Kinase-Glo ATP luminescence, 1 h; also: potency is read from the fitted curve at half-maximal effect; % is scaled to controls: 0 for no effect and ±100 for the full control effect
# Target sequence (Q27686 whole entry, looked up): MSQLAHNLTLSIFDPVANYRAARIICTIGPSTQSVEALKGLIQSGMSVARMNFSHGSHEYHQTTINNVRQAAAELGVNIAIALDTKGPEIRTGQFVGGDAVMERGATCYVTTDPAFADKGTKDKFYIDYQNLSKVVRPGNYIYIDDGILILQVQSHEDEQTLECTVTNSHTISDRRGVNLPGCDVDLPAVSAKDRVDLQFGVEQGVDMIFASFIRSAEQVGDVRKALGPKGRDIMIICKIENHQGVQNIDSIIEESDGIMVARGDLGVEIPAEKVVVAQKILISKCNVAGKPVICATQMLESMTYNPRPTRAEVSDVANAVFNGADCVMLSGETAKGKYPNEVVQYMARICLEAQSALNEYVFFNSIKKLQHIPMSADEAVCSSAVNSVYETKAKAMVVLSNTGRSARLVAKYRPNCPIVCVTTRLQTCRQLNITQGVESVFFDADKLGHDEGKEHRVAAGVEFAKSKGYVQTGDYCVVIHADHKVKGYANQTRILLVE
#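 In 50 mM imidazole pH 7.2 with 7 mM MgCl2, LmPK (0.1 nM) turned over PEP (0.5 mM) and ADP (0.1 mM) for 1 h at room temperature. Luciferase read-out of ATP.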
# Pf growth 96h: P. falciparum growth inhibition at 96 hours; P. falciparum luciferase reporter growth, 96 h; Potency, µM (highest dose often 28.7 µM), without a hit: at the top dose activity change, negative = inhibition, usual class: inhibitors; 320,000 compounds, 6.9% hits; also: potency is read from the fitted curve at half-maximal effect; % is scaled to controls: 0 for no effect and ±100 for the full control effect
#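 P. falciparum expressing integrated firefly luciferase, in erythrocytes at 2% hematocrit, 0.05% parasitemia, incubated with compounds 96 h at 37 C, 5% CO2. Growth inhibition read as loss of luminescence; two-generation exposure targets delayed-death apicoplast inhibitors.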
# Numbers without * were called inactive; i = inactive; ? = inconclusive; . = no result shown; [ ] = dose if it differs, or a comment. Unless noted, calls follow the shape of the dose curve; as a rule, active = well fitted inhibition curve with a large enough effect; inconclusive = small, poorly fitted or top-dose-only effect, or another doubt; inactive = no such curve, though single readings can be large or run the other way.
SMILES,Shiga inhibitor,Cycloheximide cs,Pf growth 48h,LmPK inh,Pf growth 96h
NS(=O)(=O)c1ccc(CCNC(=O)C2CCC(Cn3c(=S)[nH]c4ccccc4c3=O)CC2)cc1 (stereo not drawn),24.1,4.7,?,-2.5%,24.9%
O=[N+]([O-])c1ccc(-c2ccccc2)c([As](=O)(O)O)c1,1.3,-3.9,11.7µM*,-4.5%,2.08µM*
Cc1cccc(C)c1NC(=O)CN(C)C(C)C(=O)NCC(=O)Nc1ccc(F)c(F)c1F (stereo not drawn),.,.,-0.7%,.,10.5%
Cc1ccc(C(=O)Nc2ccccc2-c2ccccc2)o1,18.3,5.0,-1.5%,-5.1%,.
COc1ccc(OCC(=O)OCC(=O)c2ccc(OC)c(F)c2)cc1,.,.,27.4%,.,-1.4%
O=C(NCc1ccccc1)C(c1ccccc1)N(Cc1ccc2c(c1)OCO2)C(=O)Cc1cccs1 (stereo not drawn),16.7,3.4,?,3.8%,15.1%
COc1ccc(NC(=S)Nc2cccc(C(C)=O)c2)cc1OC,17.5,13.6,-0.6%,-1.1%,11.7µM*
COc1ccccc1NC(=O)Cn1c2ccccc2c2nc3n(c(=O)c21)CCS3,-34.6,8.6,?,3.3%,8.2%
COC(C(=O)N1CCC(CCC(=O)Nc2ccccc2)CC1)c1ccccc1 (stereo not drawn),47.7*,36.8*,-13.6%,-5.0%,-3.7%
Cc1cc(NC(=O)CCC(=O)N(c2ccccc2)C(C(=O)NC(C)(C)C)c2ccccc2Cl)no1 (stereo not drawn),11.8,2.2,13.1µM*,-0.3%,-18.4%
Cc1occc1C(=O)NN=C1C2CC3CC(C2)CC1C3,30.0*,27.9*,334.4%,0.9%,165.0%
S=C(Nc1ccc(Br)cc1Cl)Nn1cnnc1,-8.3,0.9,20.6%,0.7%,?
CC(=O)OCC(=O)[C@@]12OC3(CCCC3)O[C@@H]1C[C@H]1[C@@H]3CCC4=CC(=O)C=C[C@]4(C)[C@@]3(F)[C@@H](O)C[C@@]12C,-10.4,-2.5,11.7µM*,3.8%,10.4µM*
O=C(Nc1ccc(Oc2ccccc2)cc1)C1CCCO1 (stereo not drawn),190.5*,30.8*,12.3%,2.9%,20.7%
Clc1ccc(-c2nc(-c3cc4cc(Cl)ccc4o3)cs2)cc1,3.1,-2.0,-1.4%,-0.8%,37.0%
Cc1ccc2c(c1)N(CC(=O)NC(C)CCc1ccccc1)C(=O)c1cccnc1O2 (stereo not drawn),-3.7,1.4,?,1.1%,33.7%
C/C(=N\NC(=O)c1cc(O)ccc1O)c1cccc(NC(=O)c2ccc(Cl)cc2)c1,78.3*,46.8*,?,1.1%,?
Cc1cc(N2CCN(C)CC2)nc2ccc(NC(=S)N3CCC4(CC3)OCCO4)cc12,-17.9,-8.7,4.15µM*,-2.6%,11.7µM*
CCN(CC)c1ccc(-c2sc(Nc3ccccc3)n[n+]2-c2ccc(F)cc2)cc1,25.9*,18.2*,-24.9%,-9.9%,9.28µM*
CC1OC(OC2C(O)CC(OC3C(O)CC(OC4CCC5(C)C(CCC6C5CCC5(C)C(C7=CC(=O)OC7)CCC65O)C4)OC3C)OC2C)CC(O)C1O (stereo not drawn),-22.0,-4.5,15.1µM*,.,4.78µM*
CCCCN1C(=O)NC(=O)C2(Cc3c(nc4c(C)cccn4c3=O)N3CCc4ccccc4C32)C1=O (stereo not drawn),-3.7,-2.6,9.28µM*,1.3%,0.0%
C/C=C/c1ccc(OCC(=O)OCc2csc(Nc3ccc(C)cc3)n2)c(OC)c1,91.1*,43.9*,?,-2.0%,-72.9%
O=C(NN=C1CCCCC1)Nc1ccccc1Cl,.,.,-4.8%,.,?
O=C(c1cccc([N+](=O)[O-])c1)C12CN3CN(CN(C3)C1)C2,2.7,6.0,?,-8.0%,57.1%
O=C(OC(C(=O)Nc1cccc(C(F)(F)F)c1)c1ccccc1)C1CCCCC1 (stereo not drawn),22.1,0.7,?,-0.2%,6.57µM*
SMILES,Shiga inhibitor,Cycloheximide cs,Pf growth 48h,LmPK inh,Pf growth 96h
C/C(Cc1ccccc1)=N\NC(=O)CNC(=O)c1cccc(Cl)c1,-4.2,0.4,22.3%,4.0%,-0.5%
CCOc1ccc(CN2CCNC(=O)C2CC(=O)NC2CCOCC2)cc1 (stereo not drawn),-5.5,-2.6,0.5%,2.8%,-8.4%
CCOc1cc(/C=N/NC(=O)c2cccs2)ccc1OC(=O)N1CCOCC1,108.7*,45.1*,5.2%,-4.4%,-12.8%
CCN(C(=O)c1cc2c(=O)n3cccc(C)c3nc2n1CCCOC)C1CCCCC1,-5.0,-1.8,?,5.9%,9.28µM*
COc1ccc(Cl)cc1NC(=O)C1CCCN(S(C)(=O)=O)C1 (stereo not drawn),-10.7,-1.7,3.6%,3.3%,9.7%
COC(=O)Cc1csc(NC(=O)c2ccc3ncsc3c2)n1,.,.,280.0%,.,100.5%
CCC(C)(C)NC(=O)C(c1ccc(C)cc1)N(Cc1cccs1)C(=O)c1ccc2c(c1)OCCO2 (stereo not drawn),-13.6,-1.9,?,-0.6%,11.7µM*
COC(=O)c1ccc(COC(=O)Cc2n[nH]c(=O)c3ccccc23)cc1,26.6,26.9*,0.0%,-9.4%,0.0%
Cc1ccc(N=CC=C2OC(C)(C)C(C)(C)O2)cc1,66.1*,20.1*,?,-2.3%,?
COc1ccc(C2/C(=C(/O)c3ccc(C)cc3)C(=O)C(=O)N2c2ccccn2)cc1 (stereo not drawn),16.7,-3.5,32.2%,0.8%,9.2%
COc1ccccc1NC(=O)CN1CCN(CC(=O)Nc2ccc3c(c2)OCO3)CC1,9.5,-0.7,?,-8.2%,9.3%
Cc1cccc(N=CC=C2OC(C)(C)C(C)(C)O2)c1,108.3*,36.0*,?,1.0%,14.7%
COCCCn1c(=S)[nH]c2sc3c(c2c1=O)CCCS3,90.8*,39.9*,104.6%,?,104.2%
COc1ccc(CNC(=O)C(c2ccc(C)o2)N(Cc2cccs2)C(=O)Cc2cccs2)cc1 (stereo not drawn),-7.4,13.1,14.7µM*,3.1%,159.8%
Cc1ccc2c(c1)C1CN(C)CCC1N2S(=O)(=O)c1ccccc1 (stereo not drawn),-3.4,-1.0,?,6.4%,?
O=C(NC1CCCC1)C1CCN(C(=O)c2ccccc2Cl)CC1,-10.5,-8.7,4.0%,1.7%,1.6%
Cc1cc([N+](=O)[O-])ccc1NC(=O)c1csc(C)c1C,98.6*,63.4*,145.0%,-2.5%,-4.7%
O=C(Oc1ccc(Cl)cc1)c1ccc(COC(=O)c2cnccn2)cc1,86.7*,40.1*,.,6.6%,17.5%
NNC(=O)CSCc1nc(-c2ccc(Cl)cc2)cs1,29.9,9.8,-5.7%,-1.8%,?
CCOc1ccc(-c2cc(C(=O)NCC3CCCO3)c3ccccc3n2)cc1 (stereo not drawn),65.1*,23.9*,30.6%,3.4%,36.0%
COc1ccccc1N(CC(=O)NCc1ccccc1C)S(=O)(=O)c1ccc(C)cc1,-0.8,-7.6,?,-5.3%,-0.4%
CCOc1ccccc1NC(=O)Nc1ccc2c(c1)CCC2,53.5*,38.8*,11.9%,-12.8%,?
COC(=O)C1=C(c2ccc(F)cc2OCc2ccccc2)C[C@@H]2CC[C@H]1N2C(=O)NCc1ccc(F)cc1,.,.,10.4µM*,.,?
CCOC(=O)Nc1ccc2c(c1)ncn2C1CCCCC1,82.4*,26.6*,-22.3%,-2.8%,-7.4%
COc1ccc(F)cc1C(=O)C1CCCN(Cc2cnc(C)s2)C1 (stereo not drawn),-11.5,-0.6,1.7%,10.8%,?
COC(=O)C1=C(c2ccc3ccccc3c2)C[C@@H]2CC[C@H]1N2C(=O)N1CCC(O)CC1,.,.,?,.,-11.7%
CN(C)C1=NP(N(C)C)(N(C)C)=NC(c2ccccc2)=N1,-11.9,-1.2,0.0%,-0.7%,1.65µM*

# Screening results deposited in PubChem by National Center for Advancing Translational Sciences (NCATS).
